High-throughput results from PubChem BioAssay.
PLCg1 inh = inhibitors of human phospholipase C gamma1; P19174; purified PLC-gamma1, fluorogenic substrate, fluorescence; inhibition, % at 12.2 µM; 370,000 compounds, 0.84% hits; AID 720700; in the data active means inhibition above about 9.5%
KLK7 zymogen act = proKLK7 (human) activation, primary screen | activation, % at 7 µM | purified proKLK7, EDANS-DABCYL substrate fluorescence; 100% is mature enzyme control, 0% vehicle | 370,000 compounds, 0.9% hits;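 active means activation above the mean of all tested compounds plus 3 SD, computed per campaign excluding outliers beyond control limits, cut at about 13% in these data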
ADAM17 inh = ADAM17 inhibition, QFRET primary screen; recombinant ADAM17, EDANS/DABCYL FRET peptide cleavage; inhibition, % at 6.95 µM; 370,000 compounds, 0.83% hits;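 active means inhibition above the mean of compounds lying between control limits plus 3 SD, set per campaign, cut at about 8.5% in these data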
ADAM10 inh = inhibits human ADAM10; O14672; recombinant ADAM10, EDANS/DABCYL FRET peptide cleavage, 3 h; inhibition, % at 7 µM; 370,000 compounds, 0.62% hits; AID 720582;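 active means inhibition above a per-campaign cutoff equal to the mean of compounds falling between control-based bounds plus 3 SD, cut at about 20% in these data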
PLC-beta3 inh = inhibitors of human phospholipase C beta3. Q01970. Purified PLC-beta3, fluorogenic substrate, fluorescence. inhibition, % at 12.2 µM. 370,000 compounds, 0.18% hits
Target sequence (Q01970 whole entry, looked up): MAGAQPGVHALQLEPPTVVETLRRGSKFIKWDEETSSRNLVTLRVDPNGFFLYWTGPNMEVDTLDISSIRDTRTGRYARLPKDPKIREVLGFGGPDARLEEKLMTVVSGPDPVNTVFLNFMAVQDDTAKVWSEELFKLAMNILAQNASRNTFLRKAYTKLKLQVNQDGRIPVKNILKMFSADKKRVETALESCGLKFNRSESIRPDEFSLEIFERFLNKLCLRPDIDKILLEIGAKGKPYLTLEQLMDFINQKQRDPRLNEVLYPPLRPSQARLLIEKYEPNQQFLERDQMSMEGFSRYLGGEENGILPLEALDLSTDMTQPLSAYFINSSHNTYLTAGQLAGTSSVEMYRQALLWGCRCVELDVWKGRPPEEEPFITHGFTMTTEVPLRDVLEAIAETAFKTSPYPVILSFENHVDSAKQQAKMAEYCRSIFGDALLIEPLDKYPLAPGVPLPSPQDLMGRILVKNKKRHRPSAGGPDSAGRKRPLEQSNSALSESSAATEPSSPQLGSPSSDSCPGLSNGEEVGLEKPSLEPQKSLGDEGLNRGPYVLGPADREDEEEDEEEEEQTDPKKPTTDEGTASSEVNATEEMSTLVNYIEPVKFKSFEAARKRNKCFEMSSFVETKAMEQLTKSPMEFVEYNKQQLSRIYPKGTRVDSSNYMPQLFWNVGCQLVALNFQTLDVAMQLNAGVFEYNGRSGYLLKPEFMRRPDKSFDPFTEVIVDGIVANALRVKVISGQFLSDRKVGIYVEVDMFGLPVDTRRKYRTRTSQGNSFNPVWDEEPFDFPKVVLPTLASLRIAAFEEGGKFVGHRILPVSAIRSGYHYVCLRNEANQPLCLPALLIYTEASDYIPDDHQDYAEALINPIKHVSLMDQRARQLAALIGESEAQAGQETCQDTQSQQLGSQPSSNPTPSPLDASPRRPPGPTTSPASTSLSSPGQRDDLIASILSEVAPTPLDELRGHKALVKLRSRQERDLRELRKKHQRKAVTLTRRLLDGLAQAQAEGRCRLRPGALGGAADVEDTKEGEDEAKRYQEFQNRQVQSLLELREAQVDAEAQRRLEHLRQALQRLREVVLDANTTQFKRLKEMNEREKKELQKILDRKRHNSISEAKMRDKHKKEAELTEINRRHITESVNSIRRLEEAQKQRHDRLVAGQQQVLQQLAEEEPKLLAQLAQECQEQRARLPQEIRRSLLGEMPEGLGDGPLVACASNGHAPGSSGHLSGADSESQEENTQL
PLCgamma1 ctr = PLC-gamma1 inhibition, counter-screen for PLC-beta3 hits. shares compounds with PLCg1 inh. purified PLC-gamma1, fluorogenic substrate, fluorescence. inhibition, % at 12.3 µM. 3,300 compounds, 3.1% hits. AID 743258; in the data active means inhibition above about 9.5%
PLCb3 confirm = confirmation of human PLC-beta3 inhibitors; shares compounds with PLCg1 inh; purified PLC-beta3, fluorogenic substrate fluorescence; inhibition, % at 12.3 µM; 3,300 compounds, 1% hits; AID 743261
Large screens that a line does not name were inactive (follow-up assays come after a bar, where shown). In the library only some 2.9% were active in any assay of this set; here they are far more common. Unless noted, no stated cut-off is given here; in the data, active means inhibition above about 11%; inactive means the rest.

Cc1c(O)c(CN(C)C)cc2c1oc(=O)c1ccccc12	none
CC(C)CCNC(=O)C(c1ccncc1)N(C(=O)Cn1nnc(-c2ccc(F)cc2)n1)c1ccccc1F (stereo not drawn)	PLCg1 inh 10.1 | PLCgamma1 ctr inactive | PLCb3 confirm inactive
COCc1[nH]nc2c1C(c1ccccc1)N(Cc1ccccc1)C2=O (stereo not drawn)	none
CCCCS(=O)(=O)N1C2=NC(C(=O)OCC)=C(C(=O)OCC)C3N(Cc4ccc(Br)cc4)c4ccccc4[C@]23C[C@H]1C(=O)OC (stereo partly drawn)	none
CO/N=C/C(C#N)=C/c1ccc(OC)cc1	PLCg1 inh 14.7 | PLCgamma1 ctr inactive | PLCb3 confirm inactive
CCNC(=S)NN=C1CCC(C(C)(C)C)CC1 (stereo not drawn)	PLCg1 inh 13.0 | PLCgamma1 ctr inactive | PLCb3 confirm inactive
CCOc1ccccc1N1CCN(C(=S)NCc2ccccc2)CC1	PLCg1 inh 9.7 | PLCgamma1 ctr inactive | PLCb3 confirm inactive
CC1(C(=O)NS(=O)(=O)c2cccs2)CCN1C(=O)c1cccc(F)c1 (stereo not drawn)	PLC-beta3 inh 14 | PLCgamma1 ctr inactive | PLCb3 confirm inactive
Fc1ccc(C2=NOC(c3nnc(-c4ccccc4)o3)C2)cc1 (stereo not drawn)	PLC-beta3 inh 12 | PLCgamma1 ctr inactive | PLCb3 confirm inactive
O=C(Cc1cccs1)N1CCC(c2nc3c(nnn3Cc3ccccc3Cl)c(=O)[nH]2)CC1	PLCg1 inh 17.8, PLC-beta3 inh 16.8 | PLCgamma1 ctr 11.0 | PLCb3 confirm 15.7
CC1=CC(=O)C(C(C)C)=CC1=NC(=O)c1ccc(C)cc1	PLCg1 inh 11, PLC-beta3 inh 11 | PLCgamma1 ctr inactive | PLCb3 confirm inactive
COC(=O)N[C@H](C(=O)N[C@@H](Cc1ccccc1)[C@@H](O)CN(Cc1ccc(-c2ccccn2)cc1)NC(=O)[C@@H](NC(=O)OC)C(C)(C)C)C(C)(C)C	PLCg1 inh 15.2, PLC-beta3 inh 11.0 | PLCgamma1 ctr inactive | PLCb3 confirm inactive
Cc1cccc(OCCC(=O)Nc2ccc(F)c(F)c2)c1	PLCg1 inh 9.7 | PLCgamma1 ctr inactive | PLCb3 confirm inactive
CN1C(=O)C[C@@](C#N)(C(=O)NCc2ccccc2)[C@H]1c1ccccc1	none
Cc1nn(C)cc1S(=O)(=O)N1CCN(Cc2ccc(F)cc2Cl)CC1	PLC-beta3 inh 12 | PLCgamma1 ctr inactive | PLCb3 confirm inactive
Cc1ccc(NC(=O)CN(C)C(=O)c2ccc(S(=O)(=O)N(C)c3ccccc3)cc2)cc1	PLCg1 inh 10.7 | PLCgamma1 ctr inactive | PLCb3 confirm inactive
COc1ccc(S(=O)(=O)NCC2CCC(C(=O)NCc3ccc(F)cc3)CC2)cc1 (stereo not drawn)	none
COc1ccc(NC(=O)CN(C)C(=O)/C=C/c2cn(-c3ccccc3)nc2-c2ccc(F)cc2)cc1	none
CCOC(=O)c1cccc(NS(=O)(=O)c2cnc[nH]2)c1	none
CCCCCCCNC(=O)COc1ccc2c(c1)C(=O)CC(C)(C)O2	none
O=C(c1cccnc1Cl)N1CCC(Oc2cccnc2)CC1	none
O=C(c1cnc(-c2ccccc2)s1)c1ccc(Cl)cc1Cl	PLCg1 inh 9.7 | PLCgamma1 ctr inactive | PLCb3 confirm inactive
CNC(=O)c1ccccc1NC(=O)c1c(O)c2c([nH]c1=O)CCCC2	none
C[C@]12Cc3ccccc3C1CC1=N[C@@H](c3ccc(C(F)(F)F)cc3)O[C@@]13C[C@@H]2C(=O)N3C1CCN(Cc2ccccc2)CC1 (stereo partly drawn)	none
c1ccc(Cn2ncc3c(N4CCN(c5ccccc5)CC4)ncnc32)cc1	PLCg1 inh 11 | PLCgamma1 ctr inactive | PLCb3 confirm inactive
COC(=O)C12C=C3CC(c4ccc(C)s4)=C3C(=O)N1Cc1[nH]c3ccccc3c1C2 (stereo not drawn)	none
CCOCCn1c(CN2CCN(CCO)CC2)nc2c1c(=O)n(C)c(=O)n2C	PLCg1 inh 11 | PLCgamma1 ctr inactive | PLCb3 confirm inactive
COC(=O)[C@]12CCCCC=C1N(Cc1ccc(OC)cc1)C(=O)[C@@H]2CC(=O)N1CCN(C(=O)C2CC2)CC1	PLCg1 inh 12 | PLCgamma1 ctr inactive | PLCb3 confirm inactive
Nn1c(SCC(=O)Nc2nccs2)nnc1-c1cc(-c2ccccc2)n[nH]1	none
COC(=O)c1ccc2c(C3(c4c[nH]c5ccccc45)CCN(C(=O)OC(C)(C)C)CC3)c[nH]c2c1	none
CCOC(=O)[C@]12CCCC=C1N(CCCOC)C(=O)[C@@H]2CC(=O)NCc1ccc(C)o1	PLCg1 inh 10 | PLCgamma1 ctr inactive | PLCb3 confirm inactive
CCC(C)(C)c1nnc(NC(=O)C2CC(=O)N(CCc3ccc(F)cc3)C2)s1 (stereo not drawn)	none
